High-throughput results deposited in PubChem by several laboratories.
Exocytosis inh: blocks lytic granule exocytosis. TALL-104 LAMP-1 surface exposure, flow cytometry; cells stimulated with thapsigargin and PMA. inhibition, % at 10 µM. 360,000 tested, 0.66% active. AID 651702;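 active means inhibition above about 55%, limit read from the data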
B2AR ag: activates human beta-2 adrenergic receptor causing internalization; P07550; Am2.2-beta2AR cells, FAP receptor internalization, flow cytometry; response, % (test concentration not listed); 340,000 tested, 0.43% active;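 active means response above a set limit, near 3 SD of response in nonfluorescent compounds, cut at about 42% in these data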
ABHD5-PLIN5 inh: ABHD5-PLIN5 protein interaction inhibition; Split G. princeps luciferase complementation, luminescence, 4 h; 360,000 tested, 0.78% active; AID 602281; inhibition, % at 4 µM; Q00G26+Q8WTS1;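 active means inhibition above the mean inhibition across every tested compound plus 3 SD, cut at about 22% in these data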;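 further: 0% = DMSO only wells and the 100% control is not disclosed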
m5-HT2A agonist: activates the mouse 5-HT2A serotonin receptor; CHO-K1 mHTR2A beta-arrestin complementation, luminescence; percent of 30 µM serotonin response; activation, % at 7.6 µM; AID 624169; 360,000 tested, 0.66% active;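 active means activation above a run cutoff, the mean activation of all tested compounds plus 3 SD, cut at about 14% in these data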;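 further: 0% = plate median of compound wells and 100% = 30 µM serotonin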
NTR1 ag: agonists of human neurotensin receptor NTR1; NTR1-U2OS beta-arrestin-GFP spot imaging, agonist mode; activation, % at 20 µM; 330,000 tested, 0.17% active; AID 493036;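 active means activation at or above 40% of the spot to cytoplasm intensity ratio, with at least 20 cells analyzed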;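 further: 0% = DMSO without peptide and 100% = 100 nM NTR1 peptide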
Target sequence (P30989 whole entry, looked up): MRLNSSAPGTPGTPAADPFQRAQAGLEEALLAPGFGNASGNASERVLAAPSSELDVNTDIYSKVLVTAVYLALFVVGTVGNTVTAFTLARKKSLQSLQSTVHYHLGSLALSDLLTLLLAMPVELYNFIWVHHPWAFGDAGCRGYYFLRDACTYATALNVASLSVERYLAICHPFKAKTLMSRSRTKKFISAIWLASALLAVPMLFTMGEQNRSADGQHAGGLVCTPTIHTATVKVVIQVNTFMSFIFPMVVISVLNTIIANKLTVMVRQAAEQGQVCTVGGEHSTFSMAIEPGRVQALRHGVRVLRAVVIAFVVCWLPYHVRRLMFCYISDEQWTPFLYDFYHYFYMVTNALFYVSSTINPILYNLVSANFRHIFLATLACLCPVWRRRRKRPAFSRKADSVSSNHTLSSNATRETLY
Granule exo CP1: lytic granule exocytosis inhibition; shares compounds with Exocytosis inh; TALL-104 cells, LAMP-1 externalization, flow cytometry; stimulated with PMA plus thapsigargin; 1,500 tested, 11% active; inhibition, % at 10 µM; in the data active means inhibition above about 60%;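 further: 0% = stimulated vehicle wells and 100% = unstimulated wells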
Starred values were filed as active, the others as inactive. The list is not random: actives were taken first. Their share in the collection is about 2.3%.

Screening Clc1ccc(-c2c(C3=NCCCN3)nnn2-c2ccc(Cl)cc2)cc1 returned Exocytosis inh 56.2*, B2AR ag -0.9, ABHD5-PLIN5 inh 3.9, m5-HT2A agonist 0.4 and Granule exo CP1 -2.8.
Screening COc1ccc(Sc2nnc(-c3ccccc3)cc2C#N)cc1 returned Exocytosis inh 2.6, B2AR ag -2.1, ABHD5-PLIN5 inh 9.9, m5-HT2A agonist -5.4 and NTR1 ag 2.8.
COc1ccc(C)cc1NC(=O)c1nn(-c2ccccc2)cc1OC was read as Exocytosis inh 100.0*, B2AR ag 19.8, ABHD5-PLIN5 inh 0.2, m5-HT2A agonist 5.7, NTR1 ag 15.7 and Granule exo CP1 -0.9.
CCOC(=O)C1CCCN(S(=O)(=O)c2ccc3c(c2)N(C)C(=O)CC(=O)N3C)C1 (configuration not stated) was read as Exocytosis inh 1.6, B2AR ag 6.9, ABHD5-PLIN5 inh -8.8, m5-HT2A agonist 3.4 and NTR1 ag 0.0.
`CCN(c1ccc(OC)cc1)S(=O)(=O)c1ccc(-c2cc(C)no2)s1` gave Exocytosis inh 74.6*, B2AR ag -15.5, ABHD5-PLIN5 inh -4.2, m5-HT2A agonist -2.3, NTR1 ag 3.4 and Granule exo CP1 -4.7.
Screening C#Cc1ccc([C@@H]2C=C(C(=O)OCC=C)O[C@H](OCC)[C@H]2CCCO)cc1 returned Exocytosis inh 1.6, B2AR ag 4.2, ABHD5-PLIN5 inh -4.3, m5-HT2A agonist 3.2 and NTR1 ag 1.9.
CC(=O)Nc1cccc(OCC(=O)NCCC2=CCCCC2)c1 was read as Exocytosis inh 94.8*, B2AR ag -0.8, ABHD5-PLIN5 inh -5.4, m5-HT2A agonist 0.9, NTR1 ag 1.2 and Granule exo CP1 -14.3.
`CCOC(=O)Cn1c(=NC(=O)c2cc(-c3cccs3)nc3ccccc23)sc2cc(S(N)(=O)=O)ccc21` gave Exocytosis inh 21.0, B2AR ag 10.2, ABHD5-PLIN5 inh 8.8, m5-HT2A agonist 4.0 and NTR1 ag 4.1.
COc1ccc2[nH]cc(CCNC(=O)c3ccccc3Cl)c2c1 was read as Exocytosis inh 7.9, B2AR ag -12.7, ABHD5-PLIN5 inh -10.6, m5-HT2A agonist -4.2 and NTR1 ag 1.5.
COc1ccc(S(=O)(=O)N(C)CC(=O)Nc2ccccc2OC)cc1C was read as Exocytosis inh 2.8, B2AR ag -0.9, ABHD5-PLIN5 inh -4.7, m5-HT2A agonist -1.7 and NTR1 ag 0.2.
COc1ccccc1N1CCN(CC(=O)NCC2CCCO2)CC1 (configuration not stated) was read as Exocytosis inh 58.2*, B2AR ag 7.3, ABHD5-PLIN5 inh 4.7, m5-HT2A agonist 1.0, NTR1 ag 2.3 and Granule exo CP1 -13.3.
`CCOC(=O)c1ccccc1NC(=O)CSc1ccc(-c2ccccn2)nn1` gave Exocytosis inh 105.8*, B2AR ag 6.2, ABHD5-PLIN5 inh 5.1, m5-HT2A agonist 1.4, NTR1 ag 1.4 and Granule exo CP1 -14.1.
CCCCn1nnc(NC(=O)c2sc3cc(Cl)ccc3c2Cl)n1 was read as Exocytosis inh 4.7, B2AR ag -4.0, ABHD5-PLIN5 inh -3.0, m5-HT2A agonist -5.4 and NTR1 ag 2.0.
N#Cc1c(N)nc(SCC(=O)OCc2ccccc2)c(C#N)c1-c1ccco1 was read as Exocytosis inh 21.9, B2AR ag 6.9, ABHD5-PLIN5 inh 6.5, m5-HT2A agonist -0.6 and NTR1 ag 4.4.
Screening Cc1ccc(C(=O)N/C(=C\c2ccc(-c3ccccc3[N+](=O)[O-])o2)C(=O)NCCCN(C)C)cc1 returned Exocytosis inh 77.4*, B2AR ag -2.5, ABHD5-PLIN5 inh -15.3, m5-HT2A agonist -3.2, NTR1 ag -0.2 and Granule exo CP1 -3.1.
OC(c1ccccc1)(c1nc(-c2cc3ccccc3o2)cs1)C(F)(F)F (configuration not stated) was read as Exocytosis inh -5.4, ABHD5-PLIN5 inh -6.0 and m5-HT2A agonist -9.5.
Screening COC(=O)Nc1ccc(S(=O)(=O)NC2CCS(=O)(=O)C2)cc1 (configuration not stated) returned Exocytosis inh 64.2*, B2AR ag 7.4, ABHD5-PLIN5 inh 6.9, m5-HT2A agonist 4.3, NTR1 ag 0.1 and Granule exo CP1 -14.4.
Screening Cc1ccc(CN2C(=O)c3ccccc3NC2c2cc(Br)ccc2O)cc1 (configuration not stated) returned Exocytosis inh 74.1*, B2AR ag 8.8, ABHD5-PLIN5 inh -6.1, m5-HT2A agonist 2.3, NTR1 ag 24.6 and Granule exo CP1 -2.4.
`O=C(COc1ccccc1)Nc1ccccc1N1CCCCC1` gave Exocytosis inh 3.2, B2AR ag 5.7, ABHD5-PLIN5 inh -1.8, m5-HT2A agonist -5.6 and NTR1 ag 11.3.
For CN(CC(=O)Nc1ccc(Cl)c(C(F)(F)F)c1)C(=O)CCCNC(=O)c1ccc(Cl)cc1 the results were Exocytosis inh -1.5, B2AR ag 11.0, ABHD5-PLIN5 inh -5.8, m5-HT2A agonist -10.6 and NTR1 ag -0.9.
Screening CCN(CC(=O)Nc1ccc(OC)cc1)C(=O)CSCC(=O)Nc1ccc(C)cc1 returned Exocytosis inh -17.3, B2AR ag -6.3, ABHD5-PLIN5 inh -7.7, m5-HT2A agonist -0.2 and NTR1 ag 0.8.
COc1cccc(O)c1CN1CCC(C(=O)Nc2ccc(-c3cccc(C)c3)cc2)CC1 was read as Exocytosis inh 66.2*, B2AR ag 33.3, ABHD5-PLIN5 inh 7.5, m5-HT2A agonist -10.2, NTR1 ag 23.0 and Granule exo CP1 13.9.
`CN(C)CCCNC(=O)c1cccc(-c2cnc3cccnn23)c1` gave Exocytosis inh 0.9, ABHD5-PLIN5 inh -4.5 and m5-HT2A agonist -1.1.
Screening CC(C)(C)c1ccc(C(=O)Nc2ccc(Cl)cc2)cc1 returned Exocytosis inh -2.6, B2AR ag 0.6, ABHD5-PLIN5 inh -5.1, m5-HT2A agonist -1.8 and NTR1 ag 2.9.
For Nc1c(Cl)cc(-c2csc(NC(CO)c3nc4ccccc4n3CCOCCO)n2)cc1Cl (configuration not stated) the results were Exocytosis inh 70.2*, B2AR ag 2.9, ABHD5-PLIN5 inh -15.9, m5-HT2A agonist 4.2, NTR1 ag -3.1 and Granule exo CP1 -1.1.
Screening CCN(CC(=O)Nc1ccc(NC(C)=O)cc1)C(=O)c1cccc(N2C(=O)c3ccccc3C2=O)c1 returned Exocytosis inh -0.7, B2AR ag -5.5, ABHD5-PLIN5 inh -2.7 and m5-HT2A agonist -3.3.
For COc1cccc(-c2nc(N3CCCCC3)c3ccccc3n2)c1O the results were Exocytosis inh 76.6*, B2AR ag 16.0, ABHD5-PLIN5 inh -0.6, m5-HT2A agonist -1.6, NTR1 ag 30.8 and Granule exo CP1 9.0.
Screening CN(Cc1ccc(Cl)c(Cl)c1)C(=O)c1ccccc1SCC(=O)N1CCCC1 returned Exocytosis inh 0.5, B2AR ag 4.2, ABHD5-PLIN5 inh -1.7, m5-HT2A agonist -2.7 and NTR1 ag -0.5.
Screening Cc1ccc(-c2cc(C(=O)Nc3ccccn3)c3ccccc3n2)o1 returned Exocytosis inh 87.9*, B2AR ag 4.9, ABHD5-PLIN5 inh 6.2, m5-HT2A agonist -2.1, NTR1 ag 0.4 and Granule exo CP1 -9.4.
